Assay results: PubChem BioAssay (NCATS)
Inconclusive results are not listed. Where a call stands in place of a potency, no number is given. Active and inactive are the calls of the source. Calls come from the whole dose curve; as a rule, active = well fitted curve in the direction sought with a large enough effect; inconclusive = small, poorly fitted or top-dose-only effect, or another doubt; inactive = no such curve, though single readings can be large; an effect the other way counts as inactive or inconclusive.

Experiments:
[1] = molecular target: Glutathione peroxidase 1 (Homo sapiens) (UniProt P07203); test: Primary qHTS Assay for Inhibitors of Recombinant Selenoprotein Glutathione Peroxidase 1 (GPX1) (AID 1845191); note: nearly all actives have a fitted effect of over 65% in size
Outline: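 NADPH consumption tracked by fluorescence at 340/450 nm between t=0 and t=15 min, room temperature. Final mix: 10 nM GPX1, 100 nM glutathione reductase, 1 mM GSH, 0.5 mM NADPH, 0.5 mM cumene hydroperoxide, 0.01% BSA; 30 min compound–enzyme preincubation.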

[2] = molecular target: Phospholipid hydroperoxide glutathione peroxidase GPX4 (Homo sapiens) (UniProt P36969); test: Primary qHTS Assay for Inhibitors of Recombinant Selenoprotein Glutathione Peroxidase 4 (GPX4) (AID 1845192); note: nearly all actives have a fitted effect of over 65% in size; note: potency is the fitted concentration of half-maximal effect
Outline: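 NADPH consumption followed by fluorescence at 340/450 nm, t=0 and after 15 min at room temperature. Reaction started with cumene hydroperoxide (0.5 mM final) after 30 min compound–GPX4 preincubation; final 200 nM GPX4, 100 nM GR, 1 mM GSH, 0.5 mM NADPH.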

[3] = Quantitative High-Throughput drug screen in 47 multiple myeloma cell lines against the NCATS MIPE library collection: FR4_PLB cell viability assay (AID 1918924; note: nearly all actives have a fitted effect of over 35% in size; note: potency is the fitted concentration of half-maximal effect)
Outline: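 Myeloma cells (500 per well) were exposed to MIPE 4.0 compounds by pin transfer and incubated 48 hours at 37C, 5% CO2. Viability was read as ATP by CellTiter-Glo luminescence, normalised to DMSO (100%) and media-only (0%) wells.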

[4] = molecular target: Luciferin 4-monooxygenase (Photinus pyralis) (UniProt P08659); test: Primary firefly luciferase (FLuc) qHTS assay for identification of artifact compounds. (AID 1845220); note: nearly all actives have a fitted effect of over 60% in size
Outline: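 Compounds sat 15 min at room temperature with 10 uM luciferin and 10 uM ATP (pH 7.6 Tris acetate). Firefly luciferase (10 nM final) was then added, and luminescence was read 5 min later. Data normalized to no-enzyme and DMSO controls were Hill-fitted.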

[5] = Primary fluorescence-based thiol-reactive (MSTI) qHTS assay for identification of artifact compounds. (AID 1845221); note: nearly all actives have a fitted effect of over 65% in size; note: potency is the fitted concentration of half-maximal effect
Outline: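 Reactivity toward the thiol probe MSTI (4 uM) is scored by fluorescence at Ex/Em 525/598 nm after 1 h at room temperature. Acetyl-MSTI and MSTI define the activity scale.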

[6] = Primary redox qHTS assay for identification of artifact compounds. (AID 1845223)
Outline: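 Redox-cycling detection via DTT (250 uM final) oxidation coupled to Amplex Red (25 uM)/HRP (250 mU/mL) in HBSS. 15 min preincubation plus 30 min after DTT, room temperature. Ex/Em 525/598 nm; 4-parameter Hill fit against DMSO and 10 uM DA3003.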

[7] = system: Nanoluciferase (engineered Oplophorus gracilirostris luciferase); test: Primary Nanoluciferase (NLuc) qHTS assay for identification of artifact compounds. (AID 1845222); note: series mostly up to about 54 µM
Outline: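 Luminescence from secreted NLuc (filtered, 1:55-diluted S16 cell medium) read 5 min after Nano-Glo substrate; compounds preincubated 15 min, RT. Hill fits of inhibition normalized to DMSO and no-enzyme.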

Sequence of Phospholipid hydroperoxide glutathione peroxidase GPX4 (Homo sapiens) (P36969 whole entry, looked up): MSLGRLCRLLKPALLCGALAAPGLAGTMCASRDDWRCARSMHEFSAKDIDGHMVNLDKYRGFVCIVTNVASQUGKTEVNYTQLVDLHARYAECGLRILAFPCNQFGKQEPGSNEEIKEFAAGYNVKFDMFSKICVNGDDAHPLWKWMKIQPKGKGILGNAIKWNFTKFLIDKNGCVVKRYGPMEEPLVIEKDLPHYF
Sequence of Glutathione peroxidase 1 (Homo sapiens) (P07203 whole entry, looked up): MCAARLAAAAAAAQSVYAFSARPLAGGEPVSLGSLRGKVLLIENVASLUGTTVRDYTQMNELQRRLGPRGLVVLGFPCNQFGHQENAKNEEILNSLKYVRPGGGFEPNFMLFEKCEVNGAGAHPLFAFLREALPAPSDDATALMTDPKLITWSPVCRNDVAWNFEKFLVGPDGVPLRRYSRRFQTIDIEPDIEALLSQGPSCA

Which Potency [1] does the source give for `COCCNCCCn1c(C(=O)CF)c(-c2ccc(C)cc2)c2c(N)ncnc21` here?
The Potency was “inactive”.

What about the Potency [2] of the same compound?
Its Potency is “inactive”.

What about the Potency [3] of the same compound?
The Potency was 13.2 µM (active).

Which results are given for `Cc1ccnc(NS(=O)(=O)c2ccc(NC(=O)Nc3ccc(S(=O)(=O)Nc4nccc(C)n4)cc3)cc2)n1`?
Potency [1]: inactive; Potency [2]: inactive; Potency [4]: inactive; Potency [5]: inactive; outcome [6]: inactive

With `CCN(c1ccccc1)c1cc(NC)[n+](C)c(C)n1` as the compound, how does the Potency [1] read?
Its Potency is “inactive”.

What about the Potency [2] of the same compound?
Its Potency is “inactive”.

And the Potency [3]?
Its Potency is “inactive”.

Which Potency [1] does the source give for `Cc1oncc1C(=O)Nc1ccc(C(F)(F)F)cc1` here?
The Potency was “inactive”.

And the Potency [2]?
Its Potency is “inactive”.

And the Potency [3]?
Its Potency is “inactive”.

For `Cc1c(C)c2c(c(C)c1O)CCC(C)(COc1ccc(CC3SC(=O)NC3=O)cc1)O2` (configuration not stated), which Potency [1] is on record?
Its Potency is “inactive”.

And the Potency [2]?
Its Potency is “inactive”.

And the Potency [3]?
The Potency was “inactive”.

What does the source list for `COc1ccc(CC2=NN3C([C@@H](CCc4ccccc4)[C@@H](C)O)=NC(C)C3C(=O)N2)cc1OC` (some centres not stated)?
Potency [1]: inactive; Potency [2]: inactive; Potency [3]: inactive

Which results are given for `Cc1ccc(N(CC2=NCCN2)c2cccc(O)c2)cc1`?
Potency [1]: inactive; Potency [2]: inactive; Potency [3]: 20.9 µM (active)

Which Potency [1] does the source give for `NC(=O)c1ccc(-c2nc(-c3ccc4c(c3)OCO4)c(-c3ccccn3)[nH]2)cc1` here?
Its Potency is “inactive”.

What about the Potency [2] of the same compound?
The Potency was “inactive”.

And the Potency [3]?
The Potency was 14.8 µM (active).

For `CCn1c(-c2nonc2N)nc2c(C#CC(C)(C)O)ncc(OC[C@H]3CCCNC3)c21`, which Potency [1] is on record?
The Potency was “inactive”.

And the Potency [2]?
Its Potency is “inactive”.

And the Potency [3]?
Its Potency is 14.8 µM (active).

Which results are given for `COc1ccccc1-c1cccc(-c2c(O)c3cc(C#N)c(Cl)cc3[nH]c2=O)c1`?
Potency [1]: inactive; Potency [3]: inactive

Which results are given for `Cc1cc2c(F)c(Oc3ncnn4cc(OC[C@@H](C)O)c(C)c34)ccc2[nH]1`?
Potency [1]: inactive; Potency [2]: inactive; Potency [3]: inactive

With `Oc1cccc(-c2nc(N3CCOCC3)c3oc4ncccc4c3n2)c1` as the compound, how does the Potency [1] read?
The Potency was “inactive”.

And the Potency [3]?
The Potency was 0.0762 µM (active).

With `NC(=O)C1CCCc2c1[nH]c1ccc(Cl)cc21` (configuration not stated) as the compound, how does the Potency [1] read?
Its Potency is “inactive”.

And the Potency [2]?
Its Potency is “inactive”.

What about the Potency [3] of the same compound?
The Potency was “inactive”.

For `CCOc1cc(N2CCC(O)CC2)ccc1Nc1ncc2c(n1)N(C)c1ccccc1C(=O)N2C`, which Potency [1] is on record?
Its Potency is “inactive”.

What about the Potency [2] of the same compound?
Its Potency is “inactive”.

What about the Potency [3] of the same compound?
The Potency was 11.8 µM (active).

Which Potency [1] does the source give for `NS(=O)(=O)c1cc2c(cc1Cl)NC=NS2(=O)=O` here?
The Potency was “inactive”.

What about the Potency [2] of the same compound?
The Potency was “inactive”.

And the Potency [3]?
The Potency was “inactive”.

Which Potency [1] does the source give for `CS(=O)(=O)Oc1ccc2c(NC(N)=O)c(C(=O)c3ccc(Cl)cc3Cl)oc2c1` here?
The Potency was “inactive”.

And the Potency [2]?
The Potency was “inactive”.

And the Potency [3]?
The Potency was “inactive”.

For `O=C(C=Cc1ccc(/C=C/C(=O)Nc2ccc(C3=NCCN3)cc2)cc1)Nc1ccc(C2=NCCN2)cc1`, which Potency [3] is on record?
Its Potency is “inactive”.

For `COCC(=O)NCC=Cc1ccc2ncnc(Nc3ccc(Oc4ccc(C)nc4)c(C)c3)c2c1`, which Potency [3] is on record?
The Potency was 26.4 µM (active).

For `CC(c1cc2ccccc2s1)N(O)C(N)=O` (configuration not stated), which Potency [1] is on record?
The Potency was “inactive”.

What about the Potency [2] of the same compound?
Its Potency is “inactive”.

What about the Potency [3] of the same compound?
Its Potency is “inactive”.

Which Potency [1] does the source give for `CCC(C)N(C)C(=O)c1cc2ccccc2c(-c2ccccc2Cl)n1` (configuration not stated) here?
The Potency was “inactive”.

What about the Potency [2] of the same compound?
The Potency was “inactive”.

What about the Potency [3] of the same compound?
Its Potency is “inactive”.

Which Potency [1] does the source give for `NNCCc1ccccc1` here?
The Potency was “inactive”.

And the Potency [2]?
Its Potency is “inactive”.

And the Potency [3]?
The Potency was 6.62 µM (active).

What does the source list for `Cc1c(CCOc2ccc(C(=O)O)cc2)c2cc(Cl)ccc2n1C(c1ccccc1)c1ccccc1`?
Potency [1]: inactive; Potency [3]: inactive

For `CN(C)c1ccc(Nc2nc(N)n(C(=O)c3c(F)cccc3F)n2)cc1`, which Potency [4] is on record?
Its Potency is “inactive”.

And the Potency [5]?
The Potency was 1.34 µM (active).

And the outcome [7]?
The outcome was “inactive”.

And the outcome [6]?
The outcome was “inactive”.

For `OCCn1cc(-c2cnc3nnn(Cc4ccc5ncccc5c4)c3n2)cn1`, which Potency [2] is on record?
Its Potency is 14.3 µM (active).

And the Potency [4]?
The Potency was “inactive”.

And the Potency [5]?
The Potency was “inactive”.

What about the outcome [7] of the same compound?
Its outcome is “inactive”.

What about the outcome [6] of the same compound?
Its outcome is “inactive”.

What about the Potency [3] of the same compound?
The Potency was “inactive”.

Which Potency [1] does the source give for `Cc1cccc(-c2nn(C(=S)Nc3ccccc3)cc2-c2ccnc3ccccc23)n1` here?
Its Potency is “inactive”.

And the Potency [3]?
The Potency was “inactive”.

Which results are given for `CCC(C)n1ncn(-c2ccc(N3CCN(c4ccc(OC[C@H]5CO[C@](Cn6cncn6)(c6ccc(Cl)cc6Cl)O5)cc4)CC3)cc2)c1=O` (some centres not stated)?
Potency [2]: inactive; Potency [4]: inactive; Potency [5]: inactive; outcome [7]: inactive; outcome [6]: inactive

Which Potency [1] does the source give for `CNC[C@H](O)c1cccc(O)c1` here?
The Potency was “inactive”.

What about the Potency [2] of the same compound?
Its Potency is “inactive”.

And the Potency [3]?
Its Potency is “inactive”.

Which Potency [3] does the source give for `C[C@]12CC[C@H](O)CC1=CC[C@@H]1[C@H]2CC[C@]2(C)C(c3cccnc3)=CC[C@H]12` here?
Its Potency is “inactive”.

Which Potency [1] does the source give for `CCn1c(-c2nonc2N)nc2cnc(Oc3cccc(NC(=O)c4ccc(OCCN5CCOCC5)cc4)c3)cc21` here?
The Potency was “inactive”.

And the Potency [2]?
The Potency was “inactive”.

And the Potency [3]?
The Potency was 14.8 µM (active).

Which Potency [2] does the source give for `Cc1csc(NC(=O)c2sc3nc4c(c(C(F)(F)F)c3c2N)CCC4)n1` here?
The Potency was “inactive”.

And the Potency [5]?
Its Potency is “inactive”.

And the outcome [7]?
Its outcome is “inactive”.

What about the outcome [6] of the same compound?
Its outcome is “inactive”.

And the Potency [3]?
The Potency was “inactive”.

For `CC(C)(C)OC(=O)CN(Cc1ccc(Cl)cc1)Cc1ccc([N+](=O)[O-])s1`, which Potency [2] is on record?
Its Potency is “inactive”.

What about the Potency [3] of the same compound?
The Potency was “inactive”.

Which results are given for `S=C(NCc1ccc2c(c1)OCO2)N1CCN(c2ncnc3c2oc2ccccc23)CC1`?
Potency [1]: inactive; Potency [4]: inactive; Potency [5]: inactive; outcome [7]: inactive; outcome [6]: inactive; Potency [3]: 27 µM (active)

For `N=c1nc(N2CCCCC2)cc(N)n1O`, which Potency [1] is on record?
The Potency was “inactive”.

And the Potency [2]?
Its Potency is “inactive”.

And the Potency [3]?
The Potency was “inactive”.

Which results are given for `O=C1CCCC2=C1C(c1[nH]ncc1Cl)N=C(Nc1nc3ccccc3o1)N2` (configuration not stated)?
Potency [2]: inactive; Potency [4]: inactive; Potency [5]: inactive; outcome [7]: inactive; outcome [6]: inactive; Potency [3]: inactive
